Source: PubChem (National Center for Advancing Translational Sciences (NCATS))
HTT ATP protect: cytoprotection in Huntington HTT-Q103 PC12 cell model; PC12 HTT-Q103 induced, cytoprotection, ATP luminescence, 40 h; Potency, µM (series often up to 56.4 µM), usual class: activators; 230,000 tested, 0.14% active; note: nearly all actives have a fitted effect of over 45% in size
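ATP quantification (ATPlite) reports survival of PC12 cells in which tebufenozide, 100 nM final, switches on Htt exon 1 with 103 glutamines linked to GFP; compounds are titrated.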
HTT aggregate: reduces HttQ103-GFP aggregates in PC12 cells; 220,000 tested, 1.1% active; PC12 HttQ103-GFP aggregates, Acumen cytometry, 40 h; Potency, µM (doses to about 46.1 µM), actives largely listed as inhibitors; note: nearly all actives have a fitted effect of over 60% in size
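Aggregates are detected as GFP objects 1–25 µm with signal 6 STDEV over background in lysates of induced PC12 cells. These carry Huntingtin exon 1 with 103 glutamines fused to GFP under an ecdysone promoter; compounds titrated.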
Lamin A splicing: LMNA splicing modulation; HeLa LMNA splicing GFP/RFP minigene ratio, 48 h; Potency, µM (top dose mostly 46.1 µM), usual class: inhibitors; 200,000 tested, 0.01% active; active = well fitted inhibition curve with a large enough effect in the signal ratio, with a control signal flat, not every such curve was filed as active; inconclusive = small, poorly fitted or top-dose-only effect, or effect the other way, or a change in a side signal; the % refers to the signal ratio
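S3 HeLa stable clones carrying a lamin A-EGFP splicing minigene plus DsRed2 were seeded at 600 cells/well in Opti-MEM with 2% FBS, pin-dosed and incubated 48 h at 37°C. Acumen cytometry (488 nm) gave the GFP/RFP total-intensity ratio.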
HPGD block: HPGD (human) dehydrogenase inhibition; P15428; 150,000 tested, 4.3% active; purified HPGD, NADH fluorescence kinetic, PGE2 substrate; Potency, µM, hits mostly inhibitors; active = well fitted inhibition curve with a large enough effect, not every such curve was filed as active; inconclusive = small, poorly fitted or top-dose-only effect, or another doubt; inactive = no such curve, though single readings can be large or run the other way
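20 nM HPGD preincubated 15 min at room temperature with compound in 50 mM Tris-HCl pH 8, 0.01% Tween 20. Started with 1 mM NAD+ and 30 uM prostaglandin E2; NADH fluorescence (360/450 nm) read 5 times over 30-s intervals, last minus first.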
ALDH1A1 block: ALDH1A1 (human) enzyme inhibition. P00352. Purified ALDH1A1, NADH fluorescence, propionaldehyde substrate. Potency, µM (doses to about 75.3 µM), most hits filed as inhibitors. 220,000 tested, 7.3% active; active = well fitted inhibition curve with a large enough effect, not every such curve was filed as active; inconclusive = small, poorly fitted or top-dose-only effect, or another doubt; inactive = no such curve, though single readings can be large or run the other way
Target sequence (P00352 whole entry, looked up): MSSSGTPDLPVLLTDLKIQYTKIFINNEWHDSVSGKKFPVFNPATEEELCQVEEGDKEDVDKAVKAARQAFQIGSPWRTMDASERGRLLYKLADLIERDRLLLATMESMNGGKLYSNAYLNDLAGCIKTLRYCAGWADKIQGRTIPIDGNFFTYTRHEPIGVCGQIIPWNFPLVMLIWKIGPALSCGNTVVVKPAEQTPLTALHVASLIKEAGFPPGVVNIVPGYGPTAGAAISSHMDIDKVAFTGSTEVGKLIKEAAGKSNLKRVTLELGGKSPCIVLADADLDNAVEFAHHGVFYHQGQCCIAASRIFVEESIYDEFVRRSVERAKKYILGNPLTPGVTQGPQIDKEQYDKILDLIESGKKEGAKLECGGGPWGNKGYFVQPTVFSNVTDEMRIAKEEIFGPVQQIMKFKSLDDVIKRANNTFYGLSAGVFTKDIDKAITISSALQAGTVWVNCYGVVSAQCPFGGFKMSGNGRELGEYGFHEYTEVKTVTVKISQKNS
Hits are given with their value; . = inactive; ? = inconclusive; / = not tested or not shown; ! = not active in a repeat; [ ] = dose if it differs, or a comment. The list is not random: actives were taken first. Their share in the collection is about 8.8%. Unless noted, calls come from the whole dose curve; as a rule, active = well fitted curve in the direction sought with a large enough effect; inconclusive = small, poorly fitted or top-dose-only effect, or another doubt; inactive = no such curve, though single readings can be large; an effect the other way counts as inactive or inconclusive.

SMILES | HTT ATP protect | HTT aggregate | Lamin A splicing | HPGD block | ALDH1A1 block
CCOc1ccc(NC(=O)c2c(OC)cccc2OC)cc1 | . | . | / | / | .
O=c1c(-c2ccc(O)cc2)coc2cc(O)cc(O)c12 | . | . | ? | 25µM | .
Cc1sc2ncn(CC(=O)NCCCC(=O)N3CCN(Cc4ccc5c(c4)OCO5)CC3)c(=O)c2c1C | . | . | . | / | .
O=C(CSc1nnc(COc2cccc3cccnc23)o1)N1CCCC1 | .[10 µM] | ? | . | / | .
O=C(NCc1ccc(F)cc1)c1ccc(Br)o1 | . | . | / | / | .
COc1ccc(CNC(=O)c2ccc(Br)o2)cc1 | . | . | . | 25µM | 25µM
C=CCSC1=C(C#N)C(c2ccc(C(C)C)cc2)CC(=O)N1 (stereo not given) | . | . | . | . | 28µM
Cc1cccc(N2C(=O)CC(N3CCN(Cc4ccc5c(c4)OCO5)CC3)C2=O)c1 (stereo not given) | . | . | . | . | 22.4µM
CCCCNC(=S)Nc1cccc(C(C)=O)c1 | .[10 µM] | . | . | 31.6µM | .
COc1ccc(N2C(C)=CS/C2=C(/C#N)c2nnc(N3CCOCC3)n2-c2ccccc2)cc1 | . | . | . | . | 22.4µM
CCC1CCC2(CC1)NNC(=S)NN2 | ? | . | . | 10µM | 7.5µM
CC(C)Oc1ccc(CNC(=O)c2ccc3c(c2)N(C)C(=O)C2CCCCN32)cc1 (stereo not given) | / | / | . | / | /
Cn1c(CC(=O)c2ccc(Br)cc2)[n+](C)c2ccccc21 | .[10 µM] | . | . | / | .
NC(=O)c1cc2cc([N+](=O)[O-])ccc2oc1=O | . | . | . | / | .
CN(C)/C=N/C1=C(C#N)C(c2cccs2)c2ccc3ccccc3c2O1 (stereo not given) | . | . | / | / | 0.32µM
O=c1c2nnn(Cc3ccccc3)c2ncn1C/C=C/c1ccccc1 | . | . | . | 14.1µM | .
c1ccc2oc(SCc3cn4ccccc4n3)nc2c1 | . | . | . | . | 3.2µM
CC(=O)c1sc(-c2ccc(F)cc2)cc1NS(=O)(=O)c1ccccc1 | .[10 µM] | .[9.22 µM] | / | / | /
S=c1[nH]nc(CCc2ccc(Cl)cc2)o1 | / | . | . | . | ?
COCCOC(=O)C1=C(C)NC2(O)c3ccccc3C(=O)C12O (stereo not given) | . | . | / | / | 11µM
Cc1ccc(C(=O)OC[C@H]2O[C@H](Cl)C[C@@H]2OC(=O)c2ccc(C)cc2)cc1 | ? | / | / | . | .
Cc1ccccc1OCC(=O)OCc1cc(=O)n2nc(C3CC3)sc2n1 | / | / | . | / | /
CCOC(=O)C1=C(C)N=C2SC(C)C(=O)N2C1c1cccc(F)c1 (stereo not given) | 25µM | . | . | . | .
CC(=O)Nc1ccc(S(=O)(=O)NCC2CCC(C(=O)NCCc3ccc(C)cc3)CC2)cc1 (stereo not given) | / | / | . | / | /
CC(=O)Nc1ccc(NC(=O)COC(=O)Cc2c[nH]c3ccccc23)cc1 | .[10 µM] | . | . | . | 14µM
SMILES | HTT ATP protect | HTT aggregate | Lamin A splicing | HPGD block | ALDH1A1 block
Cc1ccc(NC(=S)Nc2ccc3cn[nH]c3c2)cc1C | .[10 µM] | . | . | / | ?
Clc1ccc(OCCSCc2nc3ccccc3[nH]2)cc1 | .[10 µM] | 7.1µM | ? | ? | ?
Cc1cn(C)c(CC(=O)N2CCN(c3cccc(Cl)c3)CC2)c1C(=O)O | / | / | . | / | /
CCOC(=O)c1sc(NC(=O)C2CC2)nc1C | . | . | . | . | .
CCCOc1ccc(CC(=O)NNC(=S)Nc2ccccc2)cc1Br | .[10 µM] | . | ? | ? | 18µM
O=C1c2ccccc2C(=O)c2c1oc(C(F)(F)F)c2C(=O)c1ccccc1 | .[10 µM] | 5µM | ? | . | ?
CCN1C(=O)/C(=C/c2ccc(C)s2)SC1=Nc1ccc(OC)cc1 | . | . | ? | . | ?
CN(/C=C/C(=C/C=[N+](C)c1ccccc1)OCCCS(=O)(=O)[O-])c1ccccc1 | . | . | . | / | /
NC(=O)c1cnn(C2CCS(=O)(=O)C2)c1 (stereo not given) | . | . | / | / | .
O=[N+]([O-])c1ccc(NC(=S)N2CCN(c3ccc(F)cc3)CC2)cc1 | . | ? | .[0.0737 µM] | . | .
COC(=O)CSc1nc2c(c(-c3ccco3)c1C#N)CCCC2 | .[0.074 µM] | ? | . | 12.6µM | 12.6µM
Cc1ccc(C(=O)CC(=O)c2cccc(F)c2)c(O)c1 | . | 22µM | ? | 14µM | .
COc1cccc(CNC(=O)Cn2c(=O)ccc3cc(S(=O)(=O)N4CCCC4)ccc32)c1 | / | / | . | / | /
